According to PubChem BioAssay (NCATS):
Records with an inconclusive call do not appear. Calls of active or inactive are those of the source. Unless noted, calls follow the shape of the dose curve; as a rule, active = well fitted curve in the direction sought with a large enough effect; inconclusive = small, poorly fitted or top-dose-only effect, or another doubt; inactive = no such curve, though single readings can be large; an effect the other way counts as inactive or inconclusive.

How the values were obtained:
[1] = target: Glucocorticoid receptor (Homo sapiens) (UniProt P04150); experiment: GR-GFP Redistribution (AID 450;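 active = compounds whose dose series gives a full or clear partial fitted curve of increased nuclear translocation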; also: potency is read from the fitted curve at half-maximal effect); conditions: U2OS GR-GFP nuclear translocation, laser cytometry, 2 h
Chain of Glucocorticoid receptor (Homo sapiens) (P04150 whole entry, looked up, the tested form may be a part): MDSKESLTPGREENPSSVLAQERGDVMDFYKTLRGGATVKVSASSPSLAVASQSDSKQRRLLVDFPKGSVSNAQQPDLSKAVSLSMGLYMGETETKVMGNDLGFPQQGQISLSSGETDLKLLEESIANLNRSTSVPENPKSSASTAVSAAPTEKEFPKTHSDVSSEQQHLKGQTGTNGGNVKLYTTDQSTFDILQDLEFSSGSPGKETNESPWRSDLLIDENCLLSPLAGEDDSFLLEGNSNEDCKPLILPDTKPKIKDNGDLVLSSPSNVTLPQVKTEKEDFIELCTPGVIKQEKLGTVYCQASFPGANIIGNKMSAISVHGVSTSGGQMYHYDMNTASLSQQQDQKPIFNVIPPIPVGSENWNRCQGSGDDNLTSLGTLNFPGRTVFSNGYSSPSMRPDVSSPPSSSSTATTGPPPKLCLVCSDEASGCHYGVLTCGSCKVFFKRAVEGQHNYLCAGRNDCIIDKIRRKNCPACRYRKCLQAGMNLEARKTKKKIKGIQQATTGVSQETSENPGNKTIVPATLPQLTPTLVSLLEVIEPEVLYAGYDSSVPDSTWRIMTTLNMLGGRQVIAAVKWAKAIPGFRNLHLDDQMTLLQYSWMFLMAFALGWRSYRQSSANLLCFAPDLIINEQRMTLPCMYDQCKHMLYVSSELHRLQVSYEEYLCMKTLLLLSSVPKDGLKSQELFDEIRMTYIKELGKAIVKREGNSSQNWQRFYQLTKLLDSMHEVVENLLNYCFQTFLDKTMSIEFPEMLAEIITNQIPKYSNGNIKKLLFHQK

[2] = target: Glucocorticoid receptor (Homo sapiens) (UniProt P04150); experiment: GR-EFC Redistribution (AID 451; calls by dose curve; also: potency is read from the fitted curve at half-maximal effect); conditions: CHO-K1 GR-EFC translocation, beta-gal luminescence, 2 h
Method in brief: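 CHO-K1 cells stably expressing nuclear-localized β-gal enzyme acceptor and GR fused C-terminally to the enzyme donor fragment; ligand-driven nuclear translocation restores β-gal by complementation. Compounds titrated up to 46 uM final, 2 h at 37 °C; luminescence read.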

[3] = target: Mitogen-activated protein kinase 10 (Mus musculus) (UniProt Q61831); experiment: JNK3 AlphaScreen Assay (AID 530; active = well fitted curve in either direction with a large enough effect, not every such curve was filed as active;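 also: kinase came from lysate of stimulated human HepG2 cells; signal reports phosphorylation of biotinylated GST-cJun 1-79 at Ser73 with 10 µM ATP; % is scaled to controls: 0 for no effect and ±100 for the full control effect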); conditions: JNK3 lysate, c-Jun phosphorylation; series mostly up to 57.1 µM
Method in brief: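 Inhibitors reduce antibody binding to phosphorylated biotin-cJun, lowering AlphaScreen luminescence. Lysates from HepG2 cells pre-activated by IL-1beta plus TNF-alpha supplied JNK3; compounds were titrated.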

[4] = target: 3',5'-cyclic-AMP phosphodiesterase 4B (Homo sapiens) (UniProt Q07343); experiment: qHTS Assay for Inhibitors of PDE-IV (AID 607; active = well fitted activation curve with a large enough effect in the main read-out, with a control signal flat, not every such curve was filed as active; also: potency is read from the fitted curve at half-maximal effect); conditions: HEK293 ACTOne CNG channel cells, membrane potential fluorescence; series mostly up to 22.9 µM
Chain of 3',5'-cyclic-AMP phosphodiesterase 4B (Homo sapiens) (Q07343 whole entry, looked up): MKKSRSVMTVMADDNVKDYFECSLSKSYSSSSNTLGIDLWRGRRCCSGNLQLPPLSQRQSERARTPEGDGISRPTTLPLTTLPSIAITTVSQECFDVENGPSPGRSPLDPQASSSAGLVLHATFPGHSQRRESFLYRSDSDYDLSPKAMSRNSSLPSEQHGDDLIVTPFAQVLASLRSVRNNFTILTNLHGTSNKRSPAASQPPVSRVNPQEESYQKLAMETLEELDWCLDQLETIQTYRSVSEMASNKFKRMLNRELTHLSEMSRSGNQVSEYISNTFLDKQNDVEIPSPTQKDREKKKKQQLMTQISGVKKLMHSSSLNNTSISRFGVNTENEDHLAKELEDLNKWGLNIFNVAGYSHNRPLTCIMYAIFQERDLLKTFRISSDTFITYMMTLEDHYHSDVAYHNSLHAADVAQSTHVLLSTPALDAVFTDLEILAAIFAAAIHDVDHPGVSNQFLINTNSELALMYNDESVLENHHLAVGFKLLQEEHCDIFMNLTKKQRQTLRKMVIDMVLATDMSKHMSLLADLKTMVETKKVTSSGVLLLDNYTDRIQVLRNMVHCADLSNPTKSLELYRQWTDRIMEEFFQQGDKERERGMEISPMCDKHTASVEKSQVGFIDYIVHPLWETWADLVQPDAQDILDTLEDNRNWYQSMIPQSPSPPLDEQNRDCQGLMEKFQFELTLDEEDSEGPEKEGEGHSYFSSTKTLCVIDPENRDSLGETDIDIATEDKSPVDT
Method in brief: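 The readout is membrane depolarisation from a cAMP-sensing CNG channel, detected with a potential dye at ex 535/em 590. Cells were HEK293-derived (endogenous PDE-IV) at 1000 cells/well, titrated up to 22.9 uM final.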

[5] = Cell Viability - N2a (AID 540); conditions: N2a mouse neuroblastoma cell viability; activity change, negative = cytotoxicity: at 92.2 µM (top of the series); also: nearly all actives have a fitted effect of over 45% in size; also: potency is read from the fitted curve at half-maximal effect;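 as to activity change, negative = cytotoxicity: plate controls were DMSO alone for no effect and tamoxifen control for full effect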
Method in brief: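 Luminescent ATP signal (CellTiter-Glo, 20 min at room temperature) served as the viability read-out after N2a cells were treated with compounds for 40 hours at 37 °C. Concentration-response data were fitted to the Hill equation for AC50.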

[6] = Cell Viability - NIH 3T3 (AID 541); conditions: NIH 3T3 cell viability, qHTS; series mostly up to 92.2 µM; also: nearly all actives have a fitted effect of over 25% in size; also: potency is read from the fitted curve at half-maximal effect;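 as to activity change, negative = cytotoxicity: plate controls were DMSO alone for no effect and tamoxifen positive control for full effect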
Method in brief: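 Luminescent ATP signal (CellTiter-Glo) served as the viability read-out after NIH 3T3 cells were exposed to compounds over a concentration range for 40 hr at 37 °C. Hill-equation modelling of concentration-response data gave AC50.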

[7] = Cell Viability - HUV-EC-C (AID 542); conditions: HUV-EC-C endothelial cell viability, qHTS; series mostly up to 92.2 µM; also: nearly all actives have a fitted effect of over 35% in size; also: potency is read from the fitted curve at half-maximal effect; as to activity change, negative = cytotoxicity: % is scaled to controls: 0 for no effect and ±100 for the full control effect
Method in brief: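 qHTS cytotoxicity: HUV-EC-C, 1000 cells/well, 5 hr settle, compound 40 hr 37 °C, CellTiter-Glo, luminescence. AC50 via Hill equation.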

[8] = Cell Viability - H-4-II-E (AID 543); conditions: H-4-II-E rat hepatoma viability; series mostly up to 92.2 µM; also: nearly all actives have a fitted effect of over 35% in size; also: potency is read from the fitted curve at half-maximal effect
Method in brief: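 Luminescent ATP signal (CellTiter-Glo) served as the viability read-out, with cytotoxicity seen as a concentration-dependent ATP drop. Cells were treated for 40 hours in complete medium. AC50 values derive from Hill-equation modelling.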

[9] = Cell Viability - SH-SY5Y (AID 544); conditions: SH-SY5Y neuroblastoma cell viability; series mostly up to 92.2 µM; also: nearly all actives have a fitted effect of over 55% in size; also: potency is read from the fitted curve at half-maximal effect
Method in brief: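 Luminescent ATP read-out (CellTiter-Glo) measures loss of viable SH-SY5Y neuroblastoma cells after 40 hr compound exposure at 37 °C. AC50 values derive from standard Hill modelling of qHTS concentration-response data.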

[10] = Cell Viability - Renal Proximal Tubule (AID 545); conditions: renal proximal tubule cells viability; series mostly up to 91.7 µM; also: nearly all actives have a fitted effect of over 40% in size; also: potency is read from the fitted curve at half-maximal effect
Method in brief: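 Primary rat renal proximal tubule cells (1000/well) were treated with compounds for 40 hr at 37 °C in complete medium. Intracellular ATP was measured by CellTiter-Glo luminescence, and AC50 values came from Hill-equation fits of concentration-response data.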

[11] = Cell Viability - Mesenchymal (AID 546); conditions: mesenchymal cells viability, qHTS; series mostly up to 91.7 µM;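 also: cells exposed to compound for 40 hours before reading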; also: potency is read from the fitted curve at half-maximal effect
Method in brief: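 Normal human renal glomerulus-derived kidney mesenchymal cells, 1000 per well in complete medium, were treated with compounds for 40 hr at 37 °C. Viability was read as intracellular ATP by CellTiter-Glo luminescence; AC50 values came from Hill-equation fits of qHTS concentration-response data.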

[12] = Cellular Toxicity (caspase-3) HepG2 (AID 654); conditions: HepG2 caspase-3 activation, luminescence, 0% = DMSO only, 100% = tamoxifen; series mostly up to 92.2 µM;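 also: cells exposed to compound for 16 hours before reading; 0% = DMSO alone and 100% = caspase signal from 100 µM tamoxifen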
Method in brief: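 Cells plated 5 hr at 37 °C, compound added, incubated 16 hr at 37 °C. Caspase-Glo 3/7 reagent followed, 20 min at room temperature, then luminescence read. Activation scored as signal increase; AC50 from Hill fit.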

[13] = Cellular Toxicity (caspase-3) HUV-EC-C (AID 656); conditions: HUV-EC-C cells, caspase-3 activation (apoptosis), vehicle = 0, 100 µM tamoxifen = 100%; series mostly up to 92.2 µM
Method in brief: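 HUV-EC-C endothelial cells, 1000/well, were pre-incubated 5 hr at 37°C, then exposed to compounds for 16 hr at 37°C. Caspase-Glo 3/7 luminescence was read after 20 min at room temperature. AC50 came from Hill fits, normalized to DMSO and 100 uM tamoxifen.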

[14] = Cellular Toxicity (caspase-3) SHSY5Y (AID 657); conditions: SH-SY5Y caspase-3 activation, DMSO zero, 10 µM staurosporine = 100%; series mostly up to 91.7 µM
Method in brief: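 SH-SY5Y human neuroblastoma cells (1500/well) were treated with compounds for 16 h at 37 °C, then Caspase-Glo 3/7 luminescence was read after 1 h at room temperature. Data normalized to DMSO and 10 uM staurosporine; AC50 from Hill fits.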

[15] = Cellular Toxicity (caspase-3) BJ (AID 658); conditions: BJ fibroblasts, luminescence, normalized: DMSO 0%, staurosporine 100%; series mostly up to 91.7 µM
Method in brief: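 Luminescent aminoluciferin-substrate cleavage reports caspase 3/7 activity in normal human BJ fibroblasts after 16 hr compound exposure at 37 °C. Normalized to DMSO (basal) and 10 uM staurosporine (100%); AC50 from Hill fit of concentration-response.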

[16] = Cellular Toxicity (caspase-3) MRC-5 (AID 659); conditions: MRC-5 cells, luminescence, normalized: DMSO 0%, 10 µM staurosporine 100%; series mostly up to 91.7 µM
Method in brief: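 Luminescence from caspase-cleaved aminoluciferin substrate (Caspase-Glo 3/7, 1 hr RT) reports caspase 3/7 activity in MRC-5 lung fibroblasts after 16 hr compound exposure. Normalized to DMSO basal and 10 uM staurosporine as 100%; AC50 from Hill fits.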

[17] = Cellular Toxicity (caspase-3) Mesangial (AID 660); conditions: mesangial cells, normalized: DMSO 0%, 100 µM tamoxifen 100%; series mostly up to 91.7 µM;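 also: combined caspase 3 and 7 activity read by Caspase-Glo luminescence; cells exposed to compound for 16 h before the caspase read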
Method in brief: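 Mesangial cells, 1000/well, 5 h settle at 37 °C; compound 16 h, 37 °C; Caspase-Glo 3/7 reagent 20 min RT; luminescence. Norm.: DMSO = 0%, tamoxifen 100 uM = 100%. AC50, Hill fit.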

[18] = Cellular Toxicity (caspase-3) SK-N-SH (AID 661); conditions: SK-N-SH caspase-3 activation, qHTS, DMSO as zero, staurosporine as full; series mostly up to 91.7 µM
Method in brief: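 Human neuroblastoma SK-N-SH, 1500 cells/well, 5 hr pre-incubation, then compound 16 hr, 37 °C. Caspase-Glo 3/7 reagent, 1 hr RT, luminescence. Norm. to DMSO/10 uM staurosporine; Hill-fit AC50.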

[19] = Cellular Toxicity (caspase-3) H-4-II-E (AID 663); conditions: H-4-II-E rat hepatoma, scaled: DMSO 0%, 100 µM tamoxifen 100%; series mostly up to 92.2 µM;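 also: cells exposed to compound for 16 hr before readout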
Method in brief: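 Luminescence from caspase-cleaved aminoluciferin substrate, read 20 min after reagent addition, reports caspase 3/7 activation in rat H-4-II-E cells after 16 hr compound exposure. Normalized to DMSO (basal) and 100 uM tamoxifen (100%); AC50 from Hill fits.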

[20] = Cellular Toxicity (caspase-3) Jurkat (AID 655); conditions: Jurkat caspase-3 activation, luminescence, DMSO = 0%, tamoxifen = 100%; series mostly up to 92.2 µM;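 also: cells exposed to compound for 16 h at 37 °C before reading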
Method in brief: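 Jurkat cells (5000/well) in complete medium were treated with compounds for 16 hr at 37 °C, then Caspase-Glo 3/7 luminescence was read after 20 min at room temperature. Data normalized to DMSO (basal) and 100 uM tamoxifen (100%); AC50 from Hill fit.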

c1ccc2sc(C3(N4CCCCC4)CCCCC3)cc2c1
inactive: Potency [1] > 46000 nM | Potency [2] > 46000 nM | outcome [3] | Potency [4]

CC(=O)[O][Hg][c]1ccccc1
inactive: outcome [3] | outcome [12] | outcome [13] | outcome [14] | outcome [15] | outcome [16] | outcome [17] | outcome [18] | outcome [19]
active: Potency [5] 10000 nM | Potency [6] 63.1 nM | Potency [7] 1260 nM | Potency [8] 2000 nM | Potency [9] 126 nM | Potency [10] 631 nM | Potency [11] 2000 nM

O=[N+]([O-])c1c(Cl)c(Cl)cc(Cl)c1Cl
inactive: outcome [3] | activity change, negative = cytotoxicity [5] 3.06% | Potency [7] | Potency [8] | Potency [9] | Potency [10] | Potency [11] | outcome [12] | outcome [20] | outcome [13] | outcome [14] | outcome [15] | outcome [16] | outcome [17] | outcome [18] | outcome [19]

C#CCOC(=O)C1=CCCN(C)C1
active: Potency [4] 398 nM
inactive: Potency [1] > 46000 nM | Potency [2] > 46000 nM | outcome [3]

c1cc2ccc3cccc4ccc(c1)c2c34
inactive: activity change, negative = cytotoxicity [5] 2.91% | Potency [6] | Potency [7] | Potency [8] | Potency [9] | Potency [10] | Potency [11] | outcome [12] | outcome [20] | outcome [13] | outcome [14] | outcome [15] | outcome [16] | outcome [17] | outcome [18] | outcome [19]

CCCCCCCCc1ccc(O)cc1
inactive: outcome [3] | activity change, negative = cytotoxicity [5] -16.1% | Potency [6] | Potency [7] | Potency [8] | Potency [9] | Potency [10] | Potency [11] | outcome [12] | outcome [20] | outcome [13] | outcome [14] | outcome [15] | outcome [16] | outcome [17] | outcome [18] | outcome [19]

CN(C)NC(=O)CCC(=O)O
inactive: outcome [3] | activity change, negative = cytotoxicity [5] -4.24% | Potency [6] | Potency [7] | Potency [8] | Potency [9] | Potency [10] | Potency [11] | outcome [12] | outcome [20] | outcome [13] | outcome [14] | outcome [15] | outcome [16] | outcome [17] | outcome [18] | outcome [19]

CCCCOC(=O)c1ccccc1C(=O)OCc1ccccc1
inactive: activity change, negative = cytotoxicity [5] -9.01% | Potency [6] | Potency [7] | Potency [8] | Potency [9] | Potency [10] | Potency [11] | outcome [12] | outcome [20] | outcome [13] | outcome [14] | outcome [15] | outcome [16] | outcome [17] | outcome [18] | outcome [19]

CC(C)(O)C(=O)Nc1ccc([N+](=O)[O-])c(C(F)(F)F)c1
active: activity change, negative = cytotoxicity [5] -95.6%
inactive: outcome [3] | Potency [7] | Potency [9] | Potency [10] | Potency [11] | outcome [12] | outcome [20] | outcome [13] | outcome [14] | outcome [15] | outcome [16] | outcome [17] | outcome [18] | outcome [19]

Nc1ccc(Cl)cc1N
inactive: outcome [3] | Potency [7] | Potency [8] | Potency [10] | Potency [11] | outcome [13] | outcome [14] | outcome [15] | outcome [16] | outcome [17] | outcome [18] | outcome [19]
active: Potency [6] 631 nM

Nc1ccc(Sc2ccc(N)cc2)cc1
inactive: outcome [3] | activity change, negative = cytotoxicity [5] -14% | Potency [6] | Potency [7] | Potency [9] | Potency [10] | Potency [11] | outcome [12] | outcome [20] | outcome [13] | outcome [14] | outcome [15] | outcome [16] | outcome [17] | outcome [18] | outcome [19]

COC(C)(C)CCCC(C)C/C=C/C(C)=C/C(=O)OC(C)C (configuration not stated)
inactive: outcome [3] | activity change, negative = cytotoxicity [5] -12% | Potency [6] | Potency [7] | Potency [8] | Potency [9] | Potency [10] | Potency [11] | outcome [12] | outcome [20] | outcome [13] | outcome [14] | outcome [15] | outcome [16] | outcome [17] | outcome [18] | outcome [19]

CCOCCOC(C)=O
inactive: outcome [3] | activity change, negative = cytotoxicity [5] -15.1% | Potency [6] | Potency [7] | Potency [8] | Potency [9] | Potency [10] | Potency [11] | outcome [12] | outcome [20] | outcome [13] | outcome [14] | outcome [15] | outcome [16] | outcome [17] | outcome [18] | outcome [19]

C=CC(=O)NCNC(=O)C=C
inactive: outcome [3] | activity change, negative = cytotoxicity [5] 2.37% | Potency [6] | Potency [7] | Potency [8] | Potency [9] | Potency [10] | Potency [11] | outcome [12] | outcome [20] | outcome [13] | outcome [14] | outcome [15] | outcome [16] | outcome [17] | outcome [18] | outcome [19]

O=[N+]([O-])c1c2ccccc2cc2ccccc12
inactive: outcome [3] | activity change, negative = cytotoxicity [5] -0.277% | Potency [6] | Potency [7] | Potency [8] | Potency [10] | Potency [11] | outcome [12] | outcome [20] | outcome [13] | outcome [14] | outcome [15] | outcome [16] | outcome [17] | outcome [18] | outcome [19]
